Screening results (PubChem BioAssay)
An excerpt weighted towards active compounds, which were near 12% of everything screened.
Sm TGR block – qHTS Assay for the Inhibitors of Schistosoma Mansoni Peroxiredoxins | AID 485364, 2010 | purified TGR, DTNB reduction, TNB absorbance 405 nm | 360,000 compounds, 3% hits | Potency, µM (highest dose often 114 µM), hits mostly inhibitors | Schistosoma mansoni thioredoxin glutathione reductase (TGR), Q962Y6; further: nearly all actives have a fitted effect of over 60% in size
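TGR 20 nM + NADPH 100 uM (dispensed conc.), cpd preinc 15 min RT; start with NADPH (500 uM addition) then DTNB (15 mM addition). Kinetic TNB absorbance, 405 nm filter. Four-parameter Hill fit across titration.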
Pf growth 48h – Primary qHTS for delayed death inhibitors of the malarial parasite plastid, 48 hour incubation. AID 504832, 2011. P. falciparum luciferase growth in erythrocytes, 48 h. Potency, µM (series often up to 28.7 µM), actives largely listed as inhibitors. 310,000 compounds, 5.9% hits
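Erythrocytes infected with P. falciparum carrying an integrated firefly luciferase reporter (2% hematocrit, 0.1% parasitemia final) were exposed to compounds in RPMI 1640 with 0.5% Albumax at 37 C, 5% CO2. Growth inhibition was scored as reduced luminescence.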
SARS PLpro yeast – qHTS of Yeast-based Assay for SARS-CoV PLP; S. cerevisiae expressing SARS-CoV PLpro, growth rescue; Potency, µM (top dose mostly 32.9 µM), hits mostly activators; 330,000 compounds, 0.19% hits; calls by dose curve; further: nearly all actives have a fitted effect of over 55% in size
Pf growth 96h – Primary qHTS for delayed death inhibitors of the malarial parasite plastid, 96 hour incubation; P. falciparum luciferase reporter growth, 96 h; Potency, µM (doses to about 28.7 µM), most hits filed as inhibitors; AID 504834, 2011; 320,000 compounds, 6.9% hits
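Delayed-death screen, second-generation endpoint: infected erythrocytes, 2% hematocrit, 0.05% parasitemia final; 96 hours at 37 C, 5% CO2; luciferase detection reagent; luminescence decrease equals reduced growth.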
Large screens that a line does not name were inactive. Unless noted, the call rests on the fitted dose curve; in most records, active means well fitted curve in the direction sought with a large enough effect; inconclusive means small, poorly fitted or top-dose-only effect, or another doubt; inactive means no such curve, though single readings can be large; an effect the other way counts as inactive or inconclusive.

COc1cccc(-c2nc(NCC3CCCO3)c3ccccc3n2)c1O (stereo not drawn)	none
CC1CCN(C(=O)c2[nH]cnc2C(=O)N2CCN(c3ccccc3)CC2)CC1	none
CCCN1C(=O)c2cc(C(=O)Nc3ccccc3CC)ccc2C1O (stereo not drawn)	Pf growth 96h 10µM (no result: Pf growth 48h)
CC(CC(C)C(=O)N1CCOCCN(C(=O)C(C)CC(C)C(=O)O)CCOCC1)C(=O)O (stereo not drawn)	none (no result: Pf growth 96h)
COc1ccc(OC)c(NC(=O)COC(=O)c2c3c(nc4ccccc24)CCCC3)c1	Pf growth 48h 8.3µM (no result: Pf growth 96h)
COc1ccc(C)cc1NC(=O)Nc1nnc(N2CCCCC2)s1	none (no result: Pf growth 48h, SARS PLpro yeast, Pf growth 96h)
COc1cccc(OCC(=O)O/N=C(\N)c2ccc(OC)c(OC)c2)c1	Pf growth 96h 6.57µM
NNC(=O)c1ccc(OCC2CC(c3ccc(Cl)cc3)=NO2)cc1 (stereo not drawn)	Pf growth 48h 8.3µM, Pf growth 96h inconclusive
COc1ccc(-c2cc(C(=O)N(C)CC(=O)Nc3cccc(F)c3)c3ccccc3n2)cc1	Pf growth 48h inconclusive, Pf growth 96h inconclusive
CN1C(=O)C2(c3ccccc31)N(C)CC(c1ccccc1)C21SC(=S)N(Cc2ccco2)C1=O (stereo not drawn)	Pf growth 48h 1.31µM, Pf growth 96h 14.7µM
O=C(NCC(=O)N(Cc1cccs1)C(C(=O)NC1CCCCC1)c1ccco1)c1ccco1 (stereo not drawn)	Sm TGR block inconclusive, Pf growth 96h inconclusive
COc1ccc(NC(=O)COC(=O)c2c3c(nc4ccccc24)CCCC3)cc1Cl	Pf growth 48h 12µM (no result: Pf growth 96h)
CCCCOCC(O)CN1CCN(C(C)=O)CC1 (stereo not drawn)	Pf growth 96h 8.28µM
Cc1c(/C=N/NC(=O)c2ccc(O)cc2)c2ccccn2c1C(=O)c1ccc(F)cc1	Pf growth 48h 4.15µM, Pf growth 96h inconclusive
COc1cccc(-n2nnnc2S(C)(=O)=O)c1	Sm TGR block 2.8µM, Pf growth 96h inconclusive (no result: Pf growth 48h)
Cc1ccc(S(=O)(=O)N2CCOCC2)cc1C(=O)Nc1cc(Cl)ccc1N1CCOCC1	Pf growth 48h 4.65µM, Pf growth 96h inconclusive
OCC[C@@H]1C[C@@H](O)[C@H](O)[C@]2(CCc3ccccc3CO2)O1	none
C=CCNC(=S)N/N=C(\C)c1ccccn1	Sm TGR block inconclusive, Pf growth 96h 0.0029µM (no result: Pf growth 48h)
C#Cc1ccc([C@H]2C=C(C(=O)Nc3ccccc3)O[C@@H](OCc3ccc(CO)cc3)C2)cc1	Pf growth 48h 7.38µM, Pf growth 96h 7.38µM
COc1cccc(CC2(CO)CCN(Cc3cnc(N4CCOCC4)s3)CC2)c1	none
c1ccc2c(c1)oc1c(NCC3CCCO3)ncnc12 (stereo not drawn)	none
Oc1cc(Nc2ccccc2)cc2cccnc12	Pf growth 48h 2.1µM, Pf growth 96h 2.6µM
CCN(CC)CCN(C(=O)c1ccco1)c1nc2ccc(Br)cc2s1	none (no result: Pf growth 48h, SARS PLpro yeast, Pf growth 96h)
N#CC1(NC(=O)CSc2nnc(Cc3ccccc3)o2)CCCCC1	Pf growth 96h inconclusive
CCOc1ccc(N(CC(=O)Nc2ccccc2OCC)S(=O)(=O)c2c(C)noc2C)cc1	Pf growth 48h inconclusive, Pf growth 96h 12µM
COc1ccc2sc(-c3ccc(N(C)C)cc3)c(C#Cc3cncn3C)c2c1	none (no result: Sm TGR block, Pf growth 48h, Pf growth 96h)
CCOC(=O)/C=C1\CN(Cc2cc(OC)c(OC)c(OC)c2)S(=O)(=O)c2ccccc21	Sm TGR block inconclusive, Pf growth 48h inconclusive, Pf growth 96h inconclusive
Cc1cc(NC(=O)c2ccc(-c3ccc(Br)cc3)o2)cc(-c2nc3ncccc3o2)c1O	none (no result: Pf growth 48h, SARS PLpro yeast, Pf growth 96h)
CCOc1ccc(C2=C(C=Nc3c(C)n(C)n(-c4ccccc4)c3=O)C(c3ccc(F)cc3)c3ccccc3O2)cc1 (stereo not drawn)	Pf growth 96h 0.294µM (no result: Pf growth 48h)
O=C(Cn1cnc2sc3c(c2c1=O)CCCC3)NCC(=O)Nc1ccc(F)cc1F	none
CCOc1ccc(CNC(=O)CSc2nnc(C)c3c(C)n(-c4ccc(Cl)cc4)nc23)cc1	none (no result: Pf growth 48h, SARS PLpro yeast, Pf growth 96h)
CCOc1cc(NC(=O)c2ccco2)c(OCC)cc1NC(=O)Cc1cccc(OC)c1	Pf growth 48h 4.7µM
COc1ccc(C2(CNC(=O)/C=C/c3ccco3)CCCC2)cc1OC	Sm TGR block 3.55µM, Pf growth 48h 6.57µM, Pf growth 96h inconclusive
Cc1ccc(-c2[nH]c(-c3ccc(Cl)cc3)nc2SCC(=O)NCC2CCCO2)cc1 (stereo not drawn)	Pf growth 48h inconclusive, Pf growth 96h 9.3µM
CN(Cc1ccccc1)C(=O)c1nc[nH]c1C(=O)N1CCc2ccccc2C1	Sm TGR block 35.5µM, Pf growth 96h inconclusive
CCN1CCN(C(=S)c2ccc(OCC(=O)NCc3ccccc3)cc2)CC1	none
O=C(NCCOc1ccc(Cl)cc1)c1ccco1	Pf growth 96h 2.08µM
CC(=O)Nc1cccc(-c2cn3ccccc3n2)c1	Pf growth 96h 13.1µM (no result: Sm TGR block)
Cc1ccc(C(C)C)c(OCC(=O)NCC2(N3CCOCC3)CCCCC2)c1	none (no result: Pf growth 48h, SARS PLpro yeast, Pf growth 96h)
